SMILES strings stand for the structures. Compounds without any hit were thinned out: in the full panel of roughly 83,000, 20% have a hit.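 The endpoint reported here, percent growth, reads 100 for growth as untreated, 0 for no net growth and -100 for all cells dead.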 Unmarked numbers belong to inactive results. Calls of active or inactive are those of the source.

In the test the test system is LOX IMVI melanoma. In words: NCI-60 one-dose screen, 48 h (100 = growth as untreated, 0 = no growth, -100 = all killed). To be noted: 10 µM. Here is the method:
Growth inhibition of the LOX IMVI human tumor cell line is measured as a screen for anti-cancer activity. Cells are grown in 96 well plates and exposed to the test compound for 48 hours. Compounds are tested at a single concentration, which is 10^-5 M for most compounds. The reported endpoint is percent growth (GI% or GIPRCNT), where numbers from 0 - 100% represent growth inhibition, and numbers from -100% - 0 represent cell death. For example, a value of 40 represents 60% growth inhibition. A value of 0 means no net growth occurred over the course of the experiment. A value of -40 indicates 40% of cells at the beginning of the experiment died by the end of the experiment. A value of -100 means all cells are dead at the end of the experiment.
NCI-60 Human Tumor Cell Lines Screen was performed using the standard one-dose NCI protocol, which is described in more detail at https://dtp.cancer.gov/discovery_development/nci-60/default.htm.
Compounds with GIPRCNT values below 10 were considered active. Activity score was based on GIPRCNT using the following formula: […]
Score is 0 for GIPRCNT values of 100 or above, 50 for GIPRCNT values of 0, and 100 for GIPRCNT values of -100.
Turning to `COc1cc(CCN=Cc2ccccc2O)c([N+](=O)[O-])cc1OC`, the growth is 99.4%. Then `Cc1ccccc1C1N=C2Oc3ccccc3C=C2C(=O)N1` (stereo not given), with 57.3%; and `c1ccc2c(c1)Sc1ccccc1S2`, with 98.2%.

For `O=C1C=C(Nc2ccc([N+](=O)[O-])cc2)c2ccccc2C1=O`, the growth is 9.66% (active). Then `Cc1nc2ccccc2c(C(=O)O)c1O`, with 96.4%; and `Oc1ccc2c(c1)OCC1(O)Cc3cc(O)c(O)cc3C21` (stereo not given), with 98.2%.

With `CC(C)OC(C(=O)O)c1ccccc1` (stereo not given), the growth was 88.5%. The result for `CCOC(=O)C(CCC(C)C)C(=O)OCC` reads 115%. In the case of `CCOC(=O)CSc1c([N+](=O)[O-])ncn1C`, the growth was 97.7%. The result for `COCCCC/C(=N\OCCN)c1ccc(C(F)(F)F)cc1` reads 94.8%; that for `CCOC(=O)C1OC1c1ccccc1` (stereo not given), 101%. Then `Cc1cc(N)ccc1-c1ccc(N)cc1C`, with 88.2%. Then `N#CC1(Nc2ccc3c4c(cccc24)CC3)CCCCC1`, with 97.6%. For the molecule `O=C(Nc1ccccc1C(=O)NCC1CC1)c1cccs1`, the growth is 102%. Then `CC(C)C1CCCCC1O` (stereo not given), with 96.3%; and `Cc1ncc(C#N)c(N)n1`, with 100%; and `CCOC(=O)c1cc(/C=C/c2cccc(Cl)c2)on1`, with -3.76% (active). The result for `CC[N+](C)(CC)CCO` reads 101%. The result for `COc1cccc(/C=N/NC(=S)NC2CC3CCC2C3)c1O` (stereo not given) reads 44.2%; that for `CCN(CC)c1ccc2nc3ccc(=[N+](CC)CC)cc-3oc2c1`, -22.7% (active); that for `Nc1ccccc1SC(CC(=O)c1ccccc1)c1c(Cl)cccc1Cl` (stereo not given), 22.7%. With `Cc1cc2nc(CC(=O)c3cccc([N+](=O)[O-])c3)c(=O)[nH]c2cc1C`, the growth is 72.8%.

As for `CCOC(=O)c1ccc(NC(=S)P(=O)(c2ccccc2)c2ccccc2)cc1`, the growth is 84.8%. The result for `CC(=O)Nc1c(C)cc(C)cc1C` reads 96.9%; that for `Nc1ccc(NC(=O)c2cccc(N)c2)cc1`, 89.9%; that for `O=C1OC(=O)C2C1C1(Cl)C(Cl)=C(Cl)C2(Cl)C2C(=O)OC(=O)C21` (stereo not given), 98.4%. As to `CC(=O)N(C)c1ccc([N+](=O)[O-])cc1`, the growth is 98.4%. The result for `c1ccc(Sc2ccccc2)cc1` reads 104%. The result for `COc1cc(C(=O)N/N=C/c2cccc([N+](=O)[O-])c2)cc(OC)c1OC` reads 50.2%. Then `CCCCNC1(C#N)CCN(Cc2ccccc2)CC1`, with 99.7%.

Consider `Nc1ccc(N=Nc2ccc(S(=O)(=O)O)cc2)c2ccccc12`, for which the growth is 100%.

`CC(=O)OCC1OC(OC2=C(CC=C(C)C)C(=O)c3ccccc3C2=O)C(OC(C)=O)C(OC(C)=O)C1OC(C)=O` (stereo not given): the growth was 6.88% (active). The result for `CC(C)C(C#N)(C(C)C)C(C)C` reads 112%; that for `CCCNC(=O)c1ccc(S(N)(=O)=O)cc1`, 98.9%; that for `S=c1sc2ccccc2n1CN1CCCCC1`, 84.5%. As to `O=c1c2ccccc2c(Br)c(Br)c2ccccc12`, the growth was 3.1% (active).

For the molecule `c1ccc(Cc2ccccc2)cc1`, the growth was 99.5%.

Consider `CC(C)=NNC(N)=S`, for which the growth was 69.7%. Take `CC(C)(O)C#CC#CC(C)(C)O`: the growth was 97%. The result for `O=[N+]([O-])c1ccc(CO)cc1` reads 99.2%.
